# PubChem BioAssay
# Unmarked numbers belong to inactive results. Active and inactive are the calls of the source.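 The calls were made as follows, unless noted: active = mean inhibition above 46.68%, the untreated control wells mean plus 3 SD; inactive = the rest.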
# System: transactivating tegument protein VP16 (Human herpesvirus 1), Gal4-VP16 luciferase reporter
# Experiment: repression of VP16-driven luciferase reporter – cell-based, luminescence, high throughput, counter-screen for SRC3 inhibitor project (AID 588794; in the data active = inhibition above about 30%)
# Conditions: mammalian cells, at 3.6 µM, active compounds read high
row,SMILES,inhibition
1,Cn1c(=O)c2c(nc(NCc3ccco3)n2C/C=C/c2ccccc2)n(C)c1=O,44% (active)
2,O=C(Nc1nc(-c2ccc(S(=O)(=O)N3CCOCC3)cc2)cs1)c1ccccc1,19%
3,CC(C)c1ccc(/C=N/Nc2ccc(C(=O)O)cc2)cc1,-26.7%
4,O=c1[nH]cc(F)c(=O)[nH]1,31% (active)
5,CC(C)n1cc(/C=C/c2cc[n+](C)cc2)c2ccccc21,21%
6,CN(C(=O)COC(=O)/C=C/c1cccc([N+](=O)[O-])c1)C1CCS(=O)(=O)C1 (configuration not stated),32.4% (active)
7,Cc1cc(=O)[nH]c(Nc2cccc(C(F)(F)F)c2)n1,34.2% (active)
8,COc1ccc2cc3c(N)nn(C(=O)c4ccc(Cl)c([N+](=O)[O-])c4)c3nc2c1,39.4% (active)
9,CCOC(=O)C(=Cc1ccccc1OC)C(=O)OCC,25.4%
10,Cn1c(=O)c2c(nc(Oc3ccc4ccccc4c3)n2C)n(C)c1=O,39.4% (active)
11,O=C(Nc1c2ccccc2nc2ccccc12)C(Cl)(Cl)Cl,10.5%
12,CC(=O)Nc1ccc(SCC(=O)c2cc(C)n(-c3ccccc3)c2C)cc1,19.6%
13,COc1ccc(Cc2nnc(SCc3ccc([N+](=O)[O-])cc3)o2)cc1,15.8%
14,COC1CC(C)C(OC)c2cc(O)cc(c2O)NC(=O)C(C)=CC=CC(C)C(OC(N)=O)C(C)=CC(C)C1OC (configuration not stated),80.2% (active)
15,CCN1/C(=C/c2ccc3cc(C)cc(C)c3[n+]2CC)Sc2cc(C)ccc21,66.3% (active)
16,CN(C)c1ccc(CNC(=O)CCNS(=O)(=O)c2cc(Br)cnc2N)cc1,19.3%
17,CN(Cc1ccccc1)c1ncnc(N)c1[N+](=O)[O-],34.3% (active)
18,c1ccc(-c2noc(-c3ccc4c(c3)OCO4)n2)nc1,7.86%
19,COc1ccc2cc3c(N)nn(C(=O)c4ccc(F)cc4)c3nc2c1,36.1% (active)
20,O=C(/C=C/c1ccc(OCCCF)cc1)Nc1ccnc(-c2cccnc2)n1,11.1%
21,CCCCNc1nc2c(c(=O)n(C)c(=O)n2C)n1Cc1cccc(OC)c1,25.3%
22,CN1CCN(c2ncnc3scc(-c4ccccc4Cl)c23)CC1,41.5% (active)
23,O=C(N/N=C/c1ccccc1O)/C(=C/c1ccccc1)CCO,18.1%

# Biological target: Nuclear receptor coactivator 1 (Homo sapiens) (UniProt Q15788)
# Experiment: NCOA1 GAL4-fusion reporter inhibition – cell-based, luminescence, quadruplicate, confirmation (AID 588820);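 also: 0% = DMSO wells and 100% = gossypol 36 µM treated wells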
# Conditions: HEK293 GAL4-SRC1 luciferase reporter, at 3.6 µM, active compounds read high
# Chain of Nuclear receptor coactivator 1 (Homo sapiens) (Q15788 whole entry, looked up, the tested form may be a part): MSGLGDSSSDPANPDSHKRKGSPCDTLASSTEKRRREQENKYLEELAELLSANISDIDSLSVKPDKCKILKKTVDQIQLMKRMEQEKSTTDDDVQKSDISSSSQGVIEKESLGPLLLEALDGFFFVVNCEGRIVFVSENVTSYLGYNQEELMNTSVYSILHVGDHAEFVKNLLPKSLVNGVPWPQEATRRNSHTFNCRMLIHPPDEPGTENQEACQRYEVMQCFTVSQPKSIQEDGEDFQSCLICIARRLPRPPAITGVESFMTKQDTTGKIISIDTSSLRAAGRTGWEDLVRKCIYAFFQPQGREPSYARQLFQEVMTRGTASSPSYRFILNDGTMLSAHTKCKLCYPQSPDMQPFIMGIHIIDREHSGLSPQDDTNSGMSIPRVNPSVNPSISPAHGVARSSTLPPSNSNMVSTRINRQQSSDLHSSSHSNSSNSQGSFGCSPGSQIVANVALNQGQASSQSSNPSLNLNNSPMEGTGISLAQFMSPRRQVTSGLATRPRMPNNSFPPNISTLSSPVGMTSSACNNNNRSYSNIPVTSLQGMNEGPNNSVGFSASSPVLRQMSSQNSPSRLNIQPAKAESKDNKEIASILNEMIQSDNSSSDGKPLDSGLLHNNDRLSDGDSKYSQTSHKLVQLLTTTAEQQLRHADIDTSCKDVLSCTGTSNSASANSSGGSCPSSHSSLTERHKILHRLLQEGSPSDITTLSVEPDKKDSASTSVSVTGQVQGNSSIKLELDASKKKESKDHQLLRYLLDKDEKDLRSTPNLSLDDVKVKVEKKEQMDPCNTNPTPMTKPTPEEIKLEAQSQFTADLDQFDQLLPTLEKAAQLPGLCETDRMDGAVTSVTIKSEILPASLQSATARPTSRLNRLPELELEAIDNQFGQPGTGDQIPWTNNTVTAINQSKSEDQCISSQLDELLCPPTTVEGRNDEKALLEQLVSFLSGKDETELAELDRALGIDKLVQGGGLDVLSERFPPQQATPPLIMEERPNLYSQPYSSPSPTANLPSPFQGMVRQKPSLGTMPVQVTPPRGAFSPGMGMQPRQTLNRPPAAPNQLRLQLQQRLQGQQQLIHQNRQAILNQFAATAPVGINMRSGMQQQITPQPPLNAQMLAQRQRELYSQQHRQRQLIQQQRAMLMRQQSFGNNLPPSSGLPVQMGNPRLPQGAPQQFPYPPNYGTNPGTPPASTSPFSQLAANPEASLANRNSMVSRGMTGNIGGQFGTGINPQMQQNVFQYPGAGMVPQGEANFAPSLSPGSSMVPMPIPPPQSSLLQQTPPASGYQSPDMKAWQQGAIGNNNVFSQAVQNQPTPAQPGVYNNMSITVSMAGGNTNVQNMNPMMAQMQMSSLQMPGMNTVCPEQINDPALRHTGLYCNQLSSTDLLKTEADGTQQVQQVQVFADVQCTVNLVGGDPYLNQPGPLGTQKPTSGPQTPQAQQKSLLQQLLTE
row,SMILES,inhibition
1,Cc1sc(NC(=O)Cc2ccc3c(c2)OCO3)nc1-c1ccc2c(c1)CCN2C(=O)c1ccc(F)cc1,17.3%
2,COc1ccc(NC(=O)c2cc([N+](=O)[O-])ccc2O)cc1,-37.7%
3,Cc1cc(C(=O)NNc2ccc(F)cc2)no1,-4.64%
4,C(=Cc1cnc2ccccc2n1)c1ccc2c(c1)OCO2,-41.3%
5,Cc1nc2ccc(NC(=O)c3ccc(Cl)c(S(=O)(=O)N(C)c4ccccc4)c3)cc2s1,3.35%
6,Cn1c(/C=C/c2ccc(Cl)cc2)c([N+](=O)[O-])c(=O)n(C)c1=O,36.3%
7,CCOc1ccc(-n2c(C)c(C(C)=O)c3cc(OC(C)=O)ccc32)cc1,65.8% (active)
8,Cc1ccc(C(=O)NCCn2cc(SCC(=O)Nc3nnc(C)s3)c3ccccc32)cc1,-32.5%
9,Nc1nc(=O)n(C2OC(CO)C(O)C2O)cc1F (configuration not stated),40.1%
10,Cn1c(Sc2ccc(Cl)cc2)c(C=O)c2ccccc21,60% (active)
11,CC[n+]1ccccc1/C=C/c1ccc(N(C)C)cc1,15.4%
12,CC(=O)N(C(C)=O)c1ncc2c([nH]c3ccccc32)c1C#N,48.5% (active)
13,O=C(NCc1cccs1)c1nc2c(nnn2Cc2ccccc2Cl)c(=O)[nH]1,58.5% (active)
14,c1nc2sc3c(c2c2nnnn12)CCCC3,36.8%
15,Cn1c(/C=C/c2ccc(Cl)cc2Cl)c([N+](=O)[O-])c(=O)n(C)c1=O,47.2% (active)
16,CC(=O)c1ccc(Nc2ncnc3ccc(Br)cc23)cc1,56.4% (active)
17,Cn1c(=O)c2c(nc(NCc3ccco3)n2C/C=C/c2ccccc2)n(C)c1=O,18.6%
18,O=C(Nc1nc(-c2ccc(S(=O)(=O)N3CCOCC3)cc2)cs1)c1ccccc1,-17.1%
19,CC(C)c1ccc(/C=N/Nc2ccc(C(=O)O)cc2)cc1,-72.5%
20,O=c1[nH]cc(F)c(=O)[nH]1,8.56%

row,SMILES,inhibition
1,CC(C)n1cc(/C=C/c2cc[n+](C)cc2)c2ccccc21,16.8%
2,CN(C(=O)COC(=O)/C=C/c1cccc([N+](=O)[O-])c1)C1CCS(=O)(=O)C1 (configuration not stated),41.6%
3,Cc1cc(=O)[nH]c(Nc2cccc(C(F)(F)F)c2)n1,49.4% (active)
4,COc1ccc2cc3c(N)nn(C(=O)c4ccc(Cl)c([N+](=O)[O-])c4)c3nc2c1,56.7% (active)
5,CCOC(=O)C(=Cc1ccccc1OC)C(=O)OCC,9.25%
6,Cn1c(=O)c2c(nc(Oc3ccc4ccccc4c3)n2C)n(C)c1=O,53.3% (active)
7,O=C(Nc1c2ccccc2nc2ccccc12)C(Cl)(Cl)Cl,-35%
8,CC(=O)Nc1ccc(SCC(=O)c2cc(C)n(-c3ccccc3)c2C)cc1,-4.5%
9,COc1ccc(Cc2nnc(SCc3ccc([N+](=O)[O-])cc3)o2)cc1,19.3%
10,COC1CC(C)C(OC)c2cc(O)cc(c2O)NC(=O)C(C)=CC=CC(C)C(OC(N)=O)C(C)=CC(C)C1OC (configuration not stated),-2.07%
11,CCN1/C(=C/c2ccc3cc(C)cc(C)c3[n+]2CC)Sc2cc(C)ccc21,0.74%
12,CN(C)c1ccc(CNC(=O)CCNS(=O)(=O)c2cc(Br)cnc2N)cc1,8.5%
13,CN(Cc1ccccc1)c1ncnc(N)c1[N+](=O)[O-],38.4%
14,c1ccc(-c2noc(-c3ccc4c(c3)OCO4)n2)nc1,8.09%
15,COc1ccc2cc3c(N)nn(C(=O)c4ccc(F)cc4)c3nc2c1,56.7% (active)
16,O=C(/C=C/c1ccc(OCCCF)cc1)Nc1ccnc(-c2cccnc2)n1,-25.6%
17,CCCCNc1nc2c(c(=O)n(C)c(=O)n2C)n1Cc1cccc(OC)c1,16.8%
18,CN1CCN(c2ncnc3scc(-c4ccccc4Cl)c23)CC1,55.4% (active)
19,O=C(N/N=C/c1ccccc1O)/C(=C/c1ccccc1)CCO,20%
